Experimental findings from PubChem BioAssay AID504465 (National Center for Advancing Translational Sciences (NCATS), 2011) are described below.

Molecules are shown by their SMILES. The whole screen tested about 2,100 compounds, of which about 210 (10%) were called active. Inconclusive results (about 53%) are left out. Calls follow the shape of the dose curve; as a rule, active = well fitted inhibition curve with a large enough effect; inconclusive = small, poorly fitted or top-dose-only effect, or effect the other way; inactive = no such curve, though single readings can be large or run the other way. The list shows a part of the results.
Potency is read from the fitted curve at half-maximal effect.

The test is described as follows: IN Cell qHTS Assay for Inhibitors of the mTORC1 Signaling Pathway in MEF (Tsc2-/-, p53-/-) Cells: Sytravon. Also: nearly all actives have a fitted effect of over 60% in size. Particulars: phospho-rpS6 immunofluorescence, 24 h; series mostly up to 38.3 µM; activity, negative = inhibition: at the top concentration. From the text:
NIH Molecular Libraries Probe Production Centers Network [MLPCN] NIH Chemical Genomics Center [NCGC] MLPCN Grant: NS059428-01 Assay Submitter (PI): Blenis, John; Hoffman, Greg; Harvard University NCGC Assay Overview: Thee mammalian target of rapamycin (mTOR) is an intracellular serine/threonine kinase Aberrant regulation of mTOR signaling plays a causative role in a number of human diseases, including cancer, benign tumors such as lymphangioleiomyomatosis (LAM) and Tuberous Sclerosis Complex (TSC), and metabolic diseases such as diabetes and obesity. This project aims to identify inhibitors of ribosomal protein S6 (rpS6) phosphorylation. The phosphorylation of rpS6 is a key event downstream of mTOR activation. The assay uses a phospho-specific antibody of phospho-rpS6 to detect inhibitors of mTOR activation. Mutations in the Tsc1 and Tsc2 genes are the underlying genetic lesions responsible for TSC, causing constitutive activation of the mTORC1 pathway and leading to profound effects on cell metabolism. Aberrant metabolism in cancer has recently received significant attention as a target to develop therapeutic agents in the treatment of cancer1. As Tsc2-/- cells have lost the ability to respond to energy and growth factor deprivation, these cells are unable to properly down regulate cellular biosynthetic processes in response to metabolic stress, and are thus extremely sensitive to glucose deprivation-induced death.2 A central goal of this project is to explore the unique cell survival and metabolic properties of cells with Tsc1 or Tsc2 by screening for compounds that selectively target the Tsc2-/- MEFs by screening both Tsc2-/- and WT MEF cell lines. We hope to better understand these aspects of TSC physiology in order to exploit them for therapeutic benefit.
NCGC IN Cell Assay Protocol: For quantitative high throughput analysis of mTORC1 signaling, we developed a cell-based assay for immuno-fluorescence based detection of rpS6 phosphorylation on the Acumen Explorer that will be used a platform for the primary small molecule screen. Mouse embryonic fibroblasts (MEFs) are cultured in 1536-well plates using DMEM + 10% FBS. Twenty-four hrs after plating, test compounds (solubilized in DMSO) are delivered and incubated with the cells for 24 hrs at 37 degree Celsius. Following the incubation, media with compound is aspirated and the cells are fixed in 4% paraformaldehyde (PFA) containing PBS + 0.2% TX-100. Next, PFA is aspirated, cells are washed two times with PBS plus 0.2% TX-100 and the cells are blocked for 1 hr at room temperature (blocking buffer: LiCOR Blocking Buffer plus 0.2% TX-100). This is followed by aspiration and staining with Alexa-488 conjugated-phospho-rpS6 Ser235/236 antibody for 2 hours at room temperature (Cell Signaling Technology # 4803, 1:50 dilution in blocking buffer). Cells are washed two times with PBS plus 0.2% TX-100, and stained with 10 uM propidium iodide (PI) for 20-25 minutes for cell number measurement (1:500 dilution of Hoescht staining is also added for IN Cell imaging). Active wells which are selected (based on Acumen results) are imaged on the IN Cell 1000 (GE Healthcare) using the D360/40X and HQ480/40X excitation filters for the Hoechst and Alexa-488 cytoplasmic stains, respectively. The fluorescence emission filters used were HQ460/40M and HQ535/50M for the Hoechst and Alexa-488 cytoplasmic stains, respectively. The normalized phospho-S6 staining is calculated as the ratio of […] for the single concentration rapamycin control (7.5 nM) and DMSO columns. […] Inhibition of the pathway is defined based on the normalized phospho-S6 intensity in rapamycin treated cells. Each treatment is reported as the % positive cells in the well, where thresholds are defined by selecting wells with the highest and lowest signal and differentiating between the % non-active and % active populations. […]
Take `CC(C)c1ccc(NC(=O)CSC2=Nc3ccccc3C3=NC(CCC(=O)NCc4ccc(F)cc4)C(=O)N23)cc1` (centres undefined): the “activity, negative = inhibition” value is -1.18% (inactive).
With `Cc1cc(C)c(NC(=O)c2sc3nc(C)cc(C)c3c2NC(=O)c2ccccc2)c(C)c1`, the “activity, negative = inhibition” value is 4.6% (inactive).
Regarding `COc1ccccc1N1CCN(C(=O)c2ccc3c(c2)CCN3S(=O)(=O)c2ccccc2)CC1`, the “activity, negative = inhibition” value was -4.71% (inactive).
On the same count and under the same terms, next, `CCc1ccccc1NC(=O)CCNS(=O)(=O)c1ccc2c(c1)CCN2C(=O)C1CC1`: 3.7% (inactive).
In the case of `CCCCCn1c(-c2cccc(C)c2)nc2ccccc21`, the “activity, negative = inhibition” value was -18.9% (inactive).
For the compound `COc1ccc(-n2ncc(C(=O)N3CCN(C4CCCCC4)CC3)c2C2CCN(C(=O)OC(C)(C)C)CC2)cc1`, the “activity, negative = inhibition” value is 1.08% (inactive).
As for `CCOc1ccc(Nc2nc(Nc3ccc(OCC)cc3)nc(N3CCOCC3)n2)cc1`, the Potency was 0.826 µM (active).
Consider `CC1CCN(S(=O)(=O)c2ccc3nc(Nc4cccc(F)c4)ccc3c2)CC1`, for which the “activity, negative = inhibition” value is -24.8% (inactive).
`COc1ccc(NC(=O)c2c(C)oc3ccc(O)c(CN4CCC(C)CC4)c23)cc1Cl`: the Potency was 13.1 µM (active).
In the case of `O=C(Nc1ccc(F)cc1F)c1noc2c1CCc1ccccc1-2`, the “activity, negative = inhibition” value was 19.6% (inactive).
On the same count and under the same terms, in the case of `Cc1oc2ccc(O)c(CN(C)Cc3ccccc3)c2c1C(=O)Nc1ccccc1` it was -8.08% (inactive); in that of `CC(C)c1ccc(NC(=O)C2Cc3ccccc3N2C(=O)c2ccccc2)cc1` (centres undefined), -4.76% (inactive).
Take `CC(=O)Nc1cccc(NC(=O)C(=O)NCCc2sc(-c3ccccc3)nc2C)c1`: the Potency is 2.33 µM (active).
In the case of `CCOc1ccc(NC(=O)CSc2oc(-c3ccc(F)cc3)nc2S(=O)(=O)c2ccc(C)cc2)cc1`, the Potency was 2.33 µM (active).
Regarding `CCOC(=O)Cn1c(=O)c2c(nc(N3CCOCC3)n2Cc2ccccc2)n(C)c1=O`, the Potency was 8.26 µM (active).
For `Cc1cc(C)c(NS(=O)(=O)c2ccc(-c3cnc(C4CC4)o3)cc2)c(C)c1`, the Potency was 11.7 µM (active).
Still for that read-out and setting: next, `CCc1nn(CC(=O)NCc2ccccc2Cl)c(=O)c2cccn12`: 3.29 µM (active).
Turning to `COc1ccc(NC(=O)Cn2c(=O)n(Cc3ccco3)c(=O)c3cc(OC)c(OC)cc32)cc1`, the Potency was 14.7 µM (active).
On to `O=C(Nc1ccc(F)c(Cl)c1)c1cc(S(=O)(=O)N2CCc3ccccc3C2)ccc1F`, for which the “activity, negative = inhibition” value was 6.25% (inactive).
As to `Cc1cc(C)cc(NC(=O)C(=O)NCC(c2ccc3c(c2)OCO3)N2CCN(C)CC2)c1` (centres undefined), the “activity, negative = inhibition” value is 3.7% (inactive).
With `COc1ccc(NC(=O)CSc2nc3ccccc3n2Cc2cccc(OC)c2)cc1`, the Potency was 11.7 µM (active).
The same measure, in the same setting: next, `COc1ccc(Nc2c3c(nc4ccc(NC(=O)/C=C/c5cc(OC)c(OC)c(OC)c5)cc24)CCCC3)cc1OC`: 1.47 µM (active).
For the compound `Cc1cccc(-n2ncc3c(Nc4c(C)cc(C)cc4C)ncnc32)c1`, the Potency was 3.69 µM (active).
Take `CCOC(=O)N1CCc2c(sc3c2C(=O)NC(c2cc(OC)c(OC)c(OC)c2)N3)C1` (centres undefined): the “activity, negative = inhibition” value was -16.6% (inactive).
Consider `CCc1ccc(CNC(=O)COc2cc(=O)n(CC)c3ccccc23)cc1`, for which the “activity, negative = inhibition” value was 8.06% (inactive).
Still for that read-out and setting: next, `CCN(C(=O)c1cc2c(=O)oc3ccc(C)cc3c2s1)c1ccccc1F`: 2.45% (inactive); `CCOc1ccc(-c2cc(NC(=O)c3ccc(C)cc3)c(C(=O)OC)s2)cc1`: -3.56% (inactive).
The same measure, in the same setting: next, `Cc1ccccc1-c1nc(SCC(=O)N(C)c2ccccc2)c2c(=O)n(C)c(=O)n(C)c2n1`: 9.38% (inactive); `CCc1ccc(C(=O)CC2(O)C(=O)N(Cc3ccc(C)cc3)c3ccccc32)cc1` (centres undefined): -88.7% (inactive).
For `O=c1c(-c2cc(-c3ccc(F)cc3)nc3c2COc2ccc(Cl)cc2-3)coc2ccc(F)cc12`, the “activity, negative = inhibition” value is 19.8% (inactive).
For `COc1ccc(/C=C/C(=O)Nc2ccc3nc4c(c(Nc5ccccc5OC)c3c2)CCCC4)cc1`, the Potency is 2.07 µM (active).
In the case of `Cc1oc2ccc(O)c(CN(C)Cc3ccccc3)c2c1C(=O)Nc1cccc(Cl)c1C`, the “activity, negative = inhibition” value is -17.4% (inactive).
On to `CCS(=O)(=O)c1oc(-c2ccc(F)cc2)nc1S(=O)(=O)c1ccc(Br)cc1`, for which the Potency is 2.93 µM (active).
Take `COc1ccccc1NC(=O)CSc1nnc2c(n1)[nH]c1ccccc12`: the “activity, negative = inhibition” value is -25.8% (inactive).
As to `COC(=O)c1cc(C)nc2c1c(=O)nc(SCc1ccccc1Cl)n2C1CC1`, the “activity, negative = inhibition” value is -23.4% (inactive).
In the case of `Cc1cccc(C(=O)Nc2c(C(=O)NCc3ccc(Cl)cc3)sc3nc(C)cc(C)c23)c1`, the “activity, negative = inhibition” value is -100% (inactive).
Consider `CN1CCc2c(sc(NC(=O)CSc3ccccc3)c2-c2nc3ccccc3s2)C1`, for which the “activity, negative = inhibition” value is 0.735% (inactive).
As for `O=C(Nc1cc(Cl)cc(Cl)c1)c1cc(S(=O)(=O)NC2CCCC2)ccc1F`, the “activity, negative = inhibition” value is 6.25% (inactive).
`Cc1ccc(Cl)cc1N1CCN(C(=O)c2ccc3c(c2)N(Cc2ccc(F)cc2)CCS3)CC1`: the “activity, negative = inhibition” value was -18.8% (inactive).
As for `O=C(CCn1cnc2onc(-c3ccc(F)cc3)c2c1=O)Nc1ccc(F)c(Cl)c1`, the “activity, negative = inhibition” value was 1.08% (inactive).
Regarding `COc1cc(NC(=O)c2cccc(F)c2)ccc1NC(=O)c1cc2ccccc2o1`, the Potency is 16.5 µM (active).
Regarding `COc1cc(S(=O)(=O)NCCc2c(C)[nH]c3ccccc23)c(C)cc1C`, the “activity, negative = inhibition” value was 27.6% (inactive).
Still for that read-out and setting: next, `Cc1cccc(C)c1Nc1c(-c2ccsc2)nc2cccc(C)n12`: -13% (inactive).
Turning to `O=C(Cn1c(-c2cccs2)cc2ccccc21)NCCCN1CCN(c2ccc(F)cc2)CC1`, the Potency was 14.7 µM (active).
`CCOc1ccc(OCC)c(NC(=O)C(NS(=O)(=O)c2cccs2)c2ccccc2)c1` (centres undefined): the “activity, negative = inhibition” value was 1.85% (inactive).
For the compound `CCCCCC(=O)Nc1ccc(NC(=O)c2cc3ccccc3o2)c(OC)c1`, the Potency was 18.5 µM (active).
As for `Cc1c2cnn(CC(=O)NCc3ccccc3)c(=O)c2c(C)n1Cc1cccc(Cl)c1`, the “activity, negative = inhibition” value was -19.8% (inactive).
Regarding `CCCCNC(=O)CSc1nc2n[nH]c(C)c2c(=N)n1-c1cccc(Cl)c1C`, the “activity, negative = inhibition” value was 0% (inactive).
Regarding `O=C(Nc1ccc(C(F)(F)F)cc1)c1cc(S(=O)(=O)NC2CCCCCC2)ccc1F`, the “activity, negative = inhibition” value was 6.25% (inactive).
Regarding `COc1ccc(OC)c(NC(=O)c2c(NCc3ccc(C)o3)sc3c2CCC(C)C3)c1` (centres undefined), the “activity, negative = inhibition” value was 0% (inactive).
Regarding `Cc1c(Cl)ccc2sc(NC(=O)c3ccc(S(=O)(=O)N4CCCc5ccccc54)cc3)nc12`, the “activity, negative = inhibition” value is -20.5% (inactive).
In the case of `COc1ccc(CCNC(=O)CCn2c(=O)c3ccccc3n(Cc3ccccc3C)c2=O)cc1OC`, the “activity, negative = inhibition” value is 11.2% (inactive).
Consider `Cc1ccccc1NC(=O)Cn1c(=O)n(-c2ccc(CC(=O)NCC3CCCO3)cc2)c(=O)c2ccccc21` (centres undefined), for which the “activity, negative = inhibition” value was 7.61% (inactive).
As to `O=C(COC(=O)c1cccc(NC(=O)c2ccc(Br)cc2)c1)c1ccc(Br)cc1`, the “activity, negative = inhibition” value is 9.28% (inactive).
As for `CCCc1ccc(C2Sc3ccccc3NC3=C2C(=O)c2ccccc23)cc1` (centres undefined), the “activity, negative = inhibition” value is -13.1% (inactive).
For `CCSc1nc2ccccc2c(OCc2cc(C(=O)OC)ccc2OC)c1C(=O)OC`, the “activity, negative = inhibition” value is -27.8% (inactive).
In the case of `COc1cc(/C=C/c2nc(C#N)c(N3CCCCCC3)o2)cc(OC)c1OC`, the “activity, negative = inhibition” value is -24.2% (inactive).
Take `CCOc1ccc(N2C(=O)c3[nH]nc(-c4ccc(OC)cc4)c3C2c2cccs2)cc1` (centres undefined): the “activity, negative = inhibition” value is -0.625% (inactive).
In the case of `Cc1ccc(NC(=O)c2cc(S(=O)(=O)NCCC3=CCCCC3)ccc2F)cc1C`, the “activity, negative = inhibition” value was 6.25% (inactive).
